# High-throughput results: PubChem, The Scripps Research Institute Molecular Screening Center
# hgDAF-12 ag: agonists of H. glycines DAF-12 nuclear receptor; activation, % at 6.8 µM; HEK293 GAL4-hgDAF12 UAS-luciferase reporter, agonist luminescence; normalized to butyrate control; actives 1.8% (n = 370,000);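 active = activation above a cutoff set at the mean of all screened compounds plus 3 SD, cut at about 10% in these data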;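 note: 0% = DMSO wells and 100% = sodium butyrate wells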
# ssDAF12 agonist: S. stercoralis DAF-12 activation, primary screen. activation, % at 6.8 µM. actives 1% (n = 370,000). HEK293 ssDAF-12/GRIP1 lit1-tk-luc reporter, luminescence; % of 3 µM dafachronic acid response;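 active = activation above the mean over all tested compounds plus 3 SD, cut at about 0.9% in these data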;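 note: 0% = DMSO-only wells and 100% = 3 µM delta7-dafachronic acid wells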
# DAX1 inh-1: blocks DAX1 repression of SF-1 activated StAR promoter; HEK293T StAR-luciferase reporter, SF-1/DAX-1 repression relief; inhibition, % at 6.8 µM; actives 1.1% (n = 370,000);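 active = inhibition above the mean over all tested compounds plus 3 SD, cut at about 3.6% in these data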;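 note: 0% = DAX-1 cells with DMSO and 100% = cells lacking DAX-1 with DMSO; higher inhibition means more luminescence from relief of DAX-1 repression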
# hcDAF12 agonist: H. contortus DAF-12 activation, primary screen; HEK293 hcDAF-12 lit1-tk-luc reporter, luminescence; 0% DMSO, 100% Δ7-dafachronic acid; activation, % at 6.8 µM; actives 1.4% (n = 370,000); AID 652067;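 active = activation above the mean of all tested compounds plus 3 SD, cut at about 5.5% in these data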;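 note: 100% = response to 3 µM Δ7-dafachronic acid high control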
# DAX1 inh-2: NR0B1 (DAX1) inhibition; P51843; AID 504766; HEK293 Gal4-DAX1 luciferase reporter, luminescence; inhibition, % at 6.75 µM; actives 0.99% (n = 340,000);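 active = inhibition above the mean over all tested compounds plus 3 SD, cut at about 4.2% in these data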;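 note: 0% = DAX1-transfected cells with DMSO and 100% = empty-vector control cells with DMSO; inhibition shows as a rise in luminescence from relieved DAX1 repression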
# Target sequence (P51843 207-470 limits assumed): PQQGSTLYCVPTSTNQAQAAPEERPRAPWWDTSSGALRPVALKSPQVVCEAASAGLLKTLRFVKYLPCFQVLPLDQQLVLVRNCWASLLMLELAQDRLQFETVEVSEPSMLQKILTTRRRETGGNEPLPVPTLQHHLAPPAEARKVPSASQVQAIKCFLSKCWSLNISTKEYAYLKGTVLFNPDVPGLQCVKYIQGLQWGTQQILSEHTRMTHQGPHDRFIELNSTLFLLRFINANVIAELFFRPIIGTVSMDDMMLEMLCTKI
# The depositor's hits bear a star; x = not tested or not shown. Sampled rows, rich in hits. Any-hit rate of the full collection: about 4.1%.
SMILES,hgDAF-12 ag,ssDAF12 agonist,DAX1 inh-1,hcDAF12 agonist,DAX1 inh-2
O=C(CSc1nnc(NC(=O)Cc2ccccc2)s1)NCC1CCCO1 (stereo unspecified),-0.3,-0.7,-0.2,3.5,1.3
CCC(C)NCC(=O)Nc1ccc(-c2nc3cc(NC(=O)CNC(C)CC)ccc3o2)cc1 (stereo unspecified),4.1,-1.2,-1.3,0.7,-0.4
CNC(=S)Nc1cccc2[nH]ncc12,-0.7,-1.2,-0.4,-0.4,0.5
Cc1ccc(C(=O)C2CCN(CC(=O)N3CC(C)CC(C)C3)CC2)cc1 (stereo unspecified),-1.8,-1.6,0.8,-1.8,x
O=C(/C=C/c1c(F)cccc1Cl)Nc1ncccn1,6.1,-0.3,2.1,5.0,4.6*
COC(=O)c1cc(=O)nc(NN=Cc2ccccc2O)s1,1.2,-0.8,1.4,0.4,x
CCOc1ccccc1N1C(=O)CC(Sc2ccccc2N)C1=O (stereo unspecified),0.0,-0.7,-0.5,0.2,1.5
COc1cccc(/C=N/n2c(=O)[nH]c3ccccc32)c1OC,2.1,-1.2,1.3,0.2,4.9*
Cc1sc2nc(SCC(=O)Nc3cccc(C(=O)O)c3)[nH]c(=O)c2c1C,0.8,-0.2,-1.4,-0.8,-0.3
O=C(Oc1cccc2ccccc12)c1ccco1,-1.8,-0.9,0.5,6.0*,-0.4
COc1ccccc1/C=C/C=N/n1c(-c2ccccn2)n[nH]c1=S,5.4,-0.9,0.9,5.6*,1.2
Cn1c(=O)cc(OCCCC(=O)Nc2cc(-c3cn[nH]c3)ccn2)c2ccccc21,-10.8,-2.5,x,-6.2,x
Cc1ccc(C)c(NCCCCC(=O)O)c1,1.0,-0.8,-0.4,-1.5,x
Cc1nn(-c2cccc(Cl)c2)c(Cl)c1/C=N/NC(=O)c1cccs1,10.8*,-0.5,1.1,1.9,4.7*
Cc1cccc(NC(=O)c2ccccc2O)c1C,5.3,-0.6,0.1,4.8,1.2
O=C(O)/C(=C\c1ccccc1)c1ccc2ccccc2c1,-0.7,-0.6,0.5,0.7,x
CCC(=O)NC(c1ccc(N(C)C)cc1)c1c(O)ccc2ccccc12 (stereo unspecified),1.5,-0.5,0.3,6.3*,0.2
O=C(O)CCCCn1c(SCc2ccccc2Cl)nc2ccsc2c1=O,-0.3,-1.4,-0.3,-0.6,4.7*
CC(C)(C)C(=O)Nc1nc2c(s1)CN(Cc1ccccc1)CC2,10.6*,0.1,1.8,1.5,0.4
O=C(N/N=C/c1ccc(O)cc1)c1csc2c1CCCC2,10.5*,-1.3,0.8,-2.6,0.0
Cc1ccc(-c2nc3c(c(=O)c4ccccc4n3C)c(=O)n2-c2ccc(F)cc2)cc1,-0.3,-0.3,-0.3,5.6*,0.8
COc1ccc(-c2nc3ccccn3c2C=O)cc1,9.8,0.0,1.4,5.7*,-0.9
COc1ccc2c(c1)CCCN2C(=O)C1CCCN(S(=O)(=O)c2ccc(C)c(C)c2)C1 (stereo unspecified),-3.9,-1.8,-2.3,-4.2,x
CC1CCC(NC(=O)C2c3ccccc3C(=O)N2CCCN2CCOCC2)CC1 (stereo unspecified),-1.6,1.0*,-0.6,-0.9,4.7*
O=C(NC1CCCC1)C1CSCCS(=O)(=O)N1Cc1ccc(F)cc1 (stereo unspecified),1.1,-0.8,-0.1,-0.1,x
SMILES,hgDAF-12 ag,ssDAF12 agonist,DAX1 inh-1,hcDAF12 agonist,DAX1 inh-2
C[C@@H]1CN([C@H](C)CO)C(=O)c2cc(Br)cnc2O[C@H]1CN(C)Cc1ccccc1F,0.3,-1.2,0.3,0.1,x
O=C(Nc1ccc(-c2nc3ncccc3o2)cc1)c1ccc(Br)o1,-1.2,-1.0,-0.7,-1.6,-2.5
O=C(O)C(c1ccccc1)c1ccccc1,1.0,-0.3,0.5,1.7,0.8
COc1cccc2cc(-c3nnc(-c4ccccc4)o3)c(=O)oc12,11.1*,-1.0,1.0,0.9,4.1
CCCOc1cccc(-c2nc3ccccc3c(=O)o2)c1,10.7*,0.0,3.5,5.2,0.3
N#Cc1ccccc1Sc1ccccc1N,x,x,x,x,1.2
C/C(=N\NC(=O)c1nn(C)cc1Br)c1cccc(NC(=O)C2CCCC2)c1,11.0*,-0.2,2.4,1.3,1.7
Cc1nc(Nc2ccc(C(=O)O)cc2)nc(Nc2ccc(C(=O)O)cc2)c1[N+](=O)[O-],-0.9,-1.6,-0.5,-0.3,0.0
O=C(CSc1ccc(-c2ccncc2)nn1)N1CCCCC1,0.5,-1.0,-1.4,-1.0,0.5
CC(=O)OC12CCCN(C1)/C(=C/c1cccc(N(C)C)c1)C2 (stereo unspecified),0.1,-1.5,-0.8,-1.8,x
CCOc1ccccc1NC(=O)CSc1nc2ccccc2nc1N1CCOCC1,-1.9,0.3,0.1,2.6,1.1
CCSc1nnc(-c2ccc(OC)cc2)o1,12.2*,-0.6,1.0,0.9,0.8
O=[N+]([O-])c1ccc(/C=C/c2ccc3cccc([N+](=O)[O-])c3n2)cc1,5.4,-0.8,-1.1,-0.7,1.1
CC(=O)c1cc(C(=O)N2CCc3c([nH]c4ccccc34)C2CC(C)C)[nH]n1 (stereo unspecified),1.1,0.1,0.6,2.9,-0.1
c1ccc(Nc2nnc(-c3cccc4ccccc34)o2)cc1,8.1,1.2*,1.8,6.3*,x
COCCCNC(=O)CN1C(=O)C2CCCCN2C(=O)c2ccccc21 (stereo unspecified),-1.1,-1.5,-0.8,1.8,x
O=C(COCc1ccccc1)N1CC[C@H]2[C@H](CCCN2Cc2cc(F)cc(F)c2)C1,3.9,-1.2,-0.1,-0.9,x
Cc1ccc(-c2nc3ccccc3o2)cc1NC(=O)c1ccc2c(c1)OCO2,11.4*,2.0*,3.6*,3.8,2.1
COc1ccc(S(=O)(=O)N(C)C[C@@H]2OCc3cn(nn3)CCCC(=O)N([C@H](C)CO)C[C@H]2C)cc1,0.0,-1.4,3.7*,0.8,x
Cc1ccc(Cc2c(-c3cccc(Br)c3)nc3ccc(Br)cn23)cc1,5.7,-0.6,2.8,0.6,x
O=C(NCc1ccccc1)C(c1ccc(-c2ccccc2)cc1)n1c(=O)c(-c2ccco2)nc2ccccc21 (stereo unspecified),1.9,1.3*,0.0,2.1,x
COc1ccccc1-c1cc(-c2cc(Cl)ccc2O)n[nH]1,2.6,-1.4,-0.3,1.9,0.3
CC(=O)c1ccc(NS(=O)(=O)c2ccc(N/C=C/C(=O)c3ccc(F)cc3)cc2)cc1,4.7,-0.3,1.0,2.5,-0.9
CC(=O)c1sc(Nc2ccccc2)nc1C,4.0,-0.8,-0.2,1.9,x
CNC(=O)c1c(Br)cnn1-c1ccc(C)cc1,12.2*,-0.7,3.7*,3.5,0.8
